What was measured:
Assay in all cases: log2 ratio of Biotin-Ahx-Ub-VS probe labelling (fragment/DMSO); higher = less target engagement (more negative = stronger competition), active = hit call of the paper (q ≤ 0.05, log2 ratio ≤ -1)
Settings in all cases: compound concentration: 200 uM; treatment time: 3 h
USP42 = molecular target: T1, USP42 (UniProt Q9H9J4)
T1 sequence (whole entry): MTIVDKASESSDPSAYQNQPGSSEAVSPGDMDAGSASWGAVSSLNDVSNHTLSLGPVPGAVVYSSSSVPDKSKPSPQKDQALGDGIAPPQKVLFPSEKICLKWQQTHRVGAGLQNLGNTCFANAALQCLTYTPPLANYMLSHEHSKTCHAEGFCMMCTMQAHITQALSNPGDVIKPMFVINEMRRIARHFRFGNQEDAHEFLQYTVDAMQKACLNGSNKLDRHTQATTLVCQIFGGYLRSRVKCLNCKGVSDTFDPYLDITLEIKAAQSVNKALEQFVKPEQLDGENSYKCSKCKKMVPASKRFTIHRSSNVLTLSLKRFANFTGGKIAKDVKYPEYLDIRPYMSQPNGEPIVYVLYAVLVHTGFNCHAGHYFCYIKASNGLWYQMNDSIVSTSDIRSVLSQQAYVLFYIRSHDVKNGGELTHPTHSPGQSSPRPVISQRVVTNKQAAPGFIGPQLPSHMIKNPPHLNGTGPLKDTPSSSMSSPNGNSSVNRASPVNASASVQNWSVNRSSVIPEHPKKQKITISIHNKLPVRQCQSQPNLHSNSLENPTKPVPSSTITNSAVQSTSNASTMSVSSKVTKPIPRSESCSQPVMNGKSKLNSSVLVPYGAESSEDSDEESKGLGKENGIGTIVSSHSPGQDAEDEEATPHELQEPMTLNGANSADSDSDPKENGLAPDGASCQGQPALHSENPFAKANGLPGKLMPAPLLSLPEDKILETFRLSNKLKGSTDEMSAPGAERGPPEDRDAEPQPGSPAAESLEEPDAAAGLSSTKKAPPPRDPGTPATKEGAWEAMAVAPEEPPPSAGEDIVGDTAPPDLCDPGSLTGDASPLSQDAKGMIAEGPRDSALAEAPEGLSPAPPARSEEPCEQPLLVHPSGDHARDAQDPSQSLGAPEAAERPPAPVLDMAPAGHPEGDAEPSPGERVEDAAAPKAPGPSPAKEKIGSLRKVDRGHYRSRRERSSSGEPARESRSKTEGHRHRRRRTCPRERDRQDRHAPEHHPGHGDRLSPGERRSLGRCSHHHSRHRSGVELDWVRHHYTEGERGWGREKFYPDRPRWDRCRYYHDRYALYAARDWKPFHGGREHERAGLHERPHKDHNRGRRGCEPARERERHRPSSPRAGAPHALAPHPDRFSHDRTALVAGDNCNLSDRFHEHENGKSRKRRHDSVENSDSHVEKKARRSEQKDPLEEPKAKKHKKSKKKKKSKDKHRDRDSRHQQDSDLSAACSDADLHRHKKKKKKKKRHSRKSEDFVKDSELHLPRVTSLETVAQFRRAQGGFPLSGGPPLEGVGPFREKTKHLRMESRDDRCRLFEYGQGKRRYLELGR
Procedure, shortened: (§1)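 Each value is an average log2 ratio of fragment to vehicle, tested by unpaired t-test. The underlying Spectronaut label-free quantities were global-median-normalised, and only proteins with ≥2 unique peptides were included. Triplicate HEK293T lysate samples (495 µg) were exposed to fragment at 200 µM or vehicle for 3 h, then to Biotin-Ahx-Ub-VS at 0.5 µM final for 1 h, before NeutrAvidin enrichment of labelled DUBs, LysC and trypsin digestion, and diaPASEF LC-MS/MS.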

USP46 = USP46 (UniProt P62068)
Chain of USP46 (P62068 whole entry): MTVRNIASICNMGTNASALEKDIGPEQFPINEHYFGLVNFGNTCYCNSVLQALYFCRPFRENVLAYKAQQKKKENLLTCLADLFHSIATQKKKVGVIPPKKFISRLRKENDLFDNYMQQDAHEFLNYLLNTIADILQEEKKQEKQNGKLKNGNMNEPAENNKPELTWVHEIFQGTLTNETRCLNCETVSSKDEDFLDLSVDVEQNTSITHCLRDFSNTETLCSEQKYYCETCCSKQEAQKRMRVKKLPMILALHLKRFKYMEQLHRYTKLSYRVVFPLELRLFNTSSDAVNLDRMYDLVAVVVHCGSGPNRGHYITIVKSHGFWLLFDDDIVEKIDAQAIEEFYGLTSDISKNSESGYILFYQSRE
Procedure, shortened: as §1

USP47 = molecular target: T2, USP47 (UniProt Q96K76)
T2 sequence (whole entry): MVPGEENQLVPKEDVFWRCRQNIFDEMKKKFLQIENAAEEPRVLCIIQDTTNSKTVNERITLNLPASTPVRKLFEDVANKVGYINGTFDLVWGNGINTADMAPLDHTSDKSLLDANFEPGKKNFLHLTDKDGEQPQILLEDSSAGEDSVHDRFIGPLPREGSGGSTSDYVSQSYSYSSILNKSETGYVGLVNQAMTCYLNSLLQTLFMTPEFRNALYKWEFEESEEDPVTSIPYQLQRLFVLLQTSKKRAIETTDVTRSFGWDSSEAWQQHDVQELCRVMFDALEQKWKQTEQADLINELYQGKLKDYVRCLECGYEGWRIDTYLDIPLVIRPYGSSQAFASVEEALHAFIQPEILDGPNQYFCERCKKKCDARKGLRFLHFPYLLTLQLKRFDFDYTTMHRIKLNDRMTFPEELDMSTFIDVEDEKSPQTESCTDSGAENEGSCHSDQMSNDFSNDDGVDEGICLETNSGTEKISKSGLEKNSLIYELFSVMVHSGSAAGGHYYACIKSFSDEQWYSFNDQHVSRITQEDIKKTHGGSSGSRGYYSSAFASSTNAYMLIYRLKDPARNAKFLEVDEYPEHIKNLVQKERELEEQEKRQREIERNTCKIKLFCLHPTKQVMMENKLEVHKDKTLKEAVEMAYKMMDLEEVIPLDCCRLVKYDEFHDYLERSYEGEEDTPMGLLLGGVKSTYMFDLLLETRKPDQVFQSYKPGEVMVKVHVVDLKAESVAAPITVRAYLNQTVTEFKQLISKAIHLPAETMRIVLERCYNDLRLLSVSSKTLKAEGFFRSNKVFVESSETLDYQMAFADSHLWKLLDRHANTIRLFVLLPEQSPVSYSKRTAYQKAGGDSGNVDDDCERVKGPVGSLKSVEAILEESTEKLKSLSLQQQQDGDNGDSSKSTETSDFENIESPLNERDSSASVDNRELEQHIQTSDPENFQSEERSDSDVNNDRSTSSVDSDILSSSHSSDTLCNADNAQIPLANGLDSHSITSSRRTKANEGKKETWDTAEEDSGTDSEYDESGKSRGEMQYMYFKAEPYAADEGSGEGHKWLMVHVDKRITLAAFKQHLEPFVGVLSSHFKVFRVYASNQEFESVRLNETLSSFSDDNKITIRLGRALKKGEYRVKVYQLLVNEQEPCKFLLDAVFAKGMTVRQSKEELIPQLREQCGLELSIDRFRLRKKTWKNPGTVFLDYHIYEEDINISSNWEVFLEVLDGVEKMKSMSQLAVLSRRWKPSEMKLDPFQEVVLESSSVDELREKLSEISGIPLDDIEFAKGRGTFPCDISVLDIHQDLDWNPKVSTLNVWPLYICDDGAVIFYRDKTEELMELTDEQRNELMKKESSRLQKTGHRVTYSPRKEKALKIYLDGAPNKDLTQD
Procedure, shortened: as §1

USP48 = molecular target: T3, USP48 (UniProt Q86UV5)
T3 sequence (whole entry): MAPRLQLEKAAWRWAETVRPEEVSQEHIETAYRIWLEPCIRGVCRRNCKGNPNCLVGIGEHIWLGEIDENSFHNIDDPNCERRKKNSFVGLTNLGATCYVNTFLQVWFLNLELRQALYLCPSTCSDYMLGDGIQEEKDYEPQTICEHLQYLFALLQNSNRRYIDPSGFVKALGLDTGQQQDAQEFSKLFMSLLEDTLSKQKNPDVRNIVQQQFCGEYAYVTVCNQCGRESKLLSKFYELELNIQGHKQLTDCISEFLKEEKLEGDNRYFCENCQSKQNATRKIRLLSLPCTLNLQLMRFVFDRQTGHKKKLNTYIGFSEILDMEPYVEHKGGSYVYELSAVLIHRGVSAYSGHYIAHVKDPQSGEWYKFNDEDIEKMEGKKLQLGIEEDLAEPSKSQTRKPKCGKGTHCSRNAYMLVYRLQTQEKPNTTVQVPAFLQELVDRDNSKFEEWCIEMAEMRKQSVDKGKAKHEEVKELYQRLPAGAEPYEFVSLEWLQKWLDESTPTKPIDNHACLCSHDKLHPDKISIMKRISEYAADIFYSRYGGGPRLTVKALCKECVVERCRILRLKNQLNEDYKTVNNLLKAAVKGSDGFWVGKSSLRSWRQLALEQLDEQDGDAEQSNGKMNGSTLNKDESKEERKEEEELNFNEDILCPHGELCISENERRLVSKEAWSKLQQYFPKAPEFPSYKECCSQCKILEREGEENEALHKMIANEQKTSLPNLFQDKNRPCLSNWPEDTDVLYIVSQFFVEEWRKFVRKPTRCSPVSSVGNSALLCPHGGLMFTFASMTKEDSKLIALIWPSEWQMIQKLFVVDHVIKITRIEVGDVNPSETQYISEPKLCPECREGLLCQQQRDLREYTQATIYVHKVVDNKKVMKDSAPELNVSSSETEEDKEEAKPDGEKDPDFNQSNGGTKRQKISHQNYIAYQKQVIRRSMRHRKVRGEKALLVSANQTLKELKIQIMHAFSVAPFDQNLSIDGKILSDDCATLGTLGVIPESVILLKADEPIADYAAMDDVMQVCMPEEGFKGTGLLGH
Procedure, shortened: as §1

USP5 = molecular target: T4, USP5 (UniProt P45974)
T4 sequence (whole entry): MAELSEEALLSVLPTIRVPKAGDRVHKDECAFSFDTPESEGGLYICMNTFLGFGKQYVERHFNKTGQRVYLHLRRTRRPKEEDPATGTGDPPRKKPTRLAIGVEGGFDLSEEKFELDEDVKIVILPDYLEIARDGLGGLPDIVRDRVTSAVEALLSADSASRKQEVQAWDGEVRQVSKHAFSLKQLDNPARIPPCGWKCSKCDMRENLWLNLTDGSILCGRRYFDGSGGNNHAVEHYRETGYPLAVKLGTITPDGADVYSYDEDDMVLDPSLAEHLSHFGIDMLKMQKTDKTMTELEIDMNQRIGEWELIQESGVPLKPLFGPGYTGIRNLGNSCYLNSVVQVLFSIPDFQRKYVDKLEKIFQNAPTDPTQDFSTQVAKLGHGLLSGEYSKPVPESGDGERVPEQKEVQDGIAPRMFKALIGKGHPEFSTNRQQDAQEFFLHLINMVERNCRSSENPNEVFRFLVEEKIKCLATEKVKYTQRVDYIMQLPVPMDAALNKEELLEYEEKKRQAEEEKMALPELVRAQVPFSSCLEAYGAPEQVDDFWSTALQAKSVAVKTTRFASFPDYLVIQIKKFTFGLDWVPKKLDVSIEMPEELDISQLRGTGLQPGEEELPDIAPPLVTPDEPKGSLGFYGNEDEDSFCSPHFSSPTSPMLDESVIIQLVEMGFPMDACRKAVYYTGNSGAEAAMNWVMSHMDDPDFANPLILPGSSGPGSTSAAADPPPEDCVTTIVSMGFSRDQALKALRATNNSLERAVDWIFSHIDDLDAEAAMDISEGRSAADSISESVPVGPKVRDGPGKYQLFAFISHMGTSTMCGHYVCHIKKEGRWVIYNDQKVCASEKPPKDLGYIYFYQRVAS
Procedure, shortened: as §1

USP54 = USP54 (UniProt Q70EL1)
Chain of USP54 (Q70EL1 whole entry): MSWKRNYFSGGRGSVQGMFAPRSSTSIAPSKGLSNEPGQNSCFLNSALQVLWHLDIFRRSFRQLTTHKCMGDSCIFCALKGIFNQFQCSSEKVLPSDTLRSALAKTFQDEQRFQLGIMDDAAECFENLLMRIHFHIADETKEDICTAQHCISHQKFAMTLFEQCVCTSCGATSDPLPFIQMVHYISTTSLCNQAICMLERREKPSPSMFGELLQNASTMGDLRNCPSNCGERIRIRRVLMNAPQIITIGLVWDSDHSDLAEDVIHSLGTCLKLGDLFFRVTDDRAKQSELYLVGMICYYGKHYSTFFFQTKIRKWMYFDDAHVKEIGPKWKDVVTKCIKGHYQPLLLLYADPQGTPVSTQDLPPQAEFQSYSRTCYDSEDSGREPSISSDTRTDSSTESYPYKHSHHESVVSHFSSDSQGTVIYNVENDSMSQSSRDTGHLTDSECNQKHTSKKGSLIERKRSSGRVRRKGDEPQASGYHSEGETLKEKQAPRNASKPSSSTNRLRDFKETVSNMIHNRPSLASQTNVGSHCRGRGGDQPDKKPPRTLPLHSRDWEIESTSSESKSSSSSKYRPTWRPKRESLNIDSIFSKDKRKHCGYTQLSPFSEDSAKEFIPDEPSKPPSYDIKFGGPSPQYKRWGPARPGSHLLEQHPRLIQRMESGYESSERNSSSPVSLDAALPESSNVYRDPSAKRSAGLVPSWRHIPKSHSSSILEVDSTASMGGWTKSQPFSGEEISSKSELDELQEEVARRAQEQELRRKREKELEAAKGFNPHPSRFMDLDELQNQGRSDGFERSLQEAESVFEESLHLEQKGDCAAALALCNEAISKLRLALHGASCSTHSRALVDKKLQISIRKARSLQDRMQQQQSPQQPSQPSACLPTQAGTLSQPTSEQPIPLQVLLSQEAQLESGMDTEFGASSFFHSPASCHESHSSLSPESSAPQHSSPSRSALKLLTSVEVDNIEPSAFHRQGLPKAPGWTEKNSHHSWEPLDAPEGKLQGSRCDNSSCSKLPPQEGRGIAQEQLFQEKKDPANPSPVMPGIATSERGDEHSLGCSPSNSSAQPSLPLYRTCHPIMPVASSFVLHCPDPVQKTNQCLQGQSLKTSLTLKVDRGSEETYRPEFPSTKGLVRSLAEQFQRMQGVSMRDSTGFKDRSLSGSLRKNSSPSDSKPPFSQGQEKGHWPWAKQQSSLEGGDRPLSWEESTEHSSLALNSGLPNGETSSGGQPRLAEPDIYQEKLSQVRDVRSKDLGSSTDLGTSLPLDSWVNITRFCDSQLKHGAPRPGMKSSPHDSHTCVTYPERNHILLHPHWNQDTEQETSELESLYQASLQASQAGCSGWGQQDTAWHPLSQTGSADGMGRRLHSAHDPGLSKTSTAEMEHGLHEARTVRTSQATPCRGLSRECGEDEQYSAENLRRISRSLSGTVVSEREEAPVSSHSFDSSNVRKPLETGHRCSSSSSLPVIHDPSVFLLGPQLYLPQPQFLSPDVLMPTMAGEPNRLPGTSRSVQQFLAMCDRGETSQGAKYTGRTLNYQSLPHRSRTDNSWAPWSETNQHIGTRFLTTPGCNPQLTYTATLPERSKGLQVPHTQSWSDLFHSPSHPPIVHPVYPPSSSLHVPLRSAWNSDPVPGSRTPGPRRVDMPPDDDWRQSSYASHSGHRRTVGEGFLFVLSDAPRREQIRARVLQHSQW
Procedure, shortened: as §1

USP7 = USP7 (UniProt Q93009)
Chain of USP7 (Q93009 whole entry, looked up): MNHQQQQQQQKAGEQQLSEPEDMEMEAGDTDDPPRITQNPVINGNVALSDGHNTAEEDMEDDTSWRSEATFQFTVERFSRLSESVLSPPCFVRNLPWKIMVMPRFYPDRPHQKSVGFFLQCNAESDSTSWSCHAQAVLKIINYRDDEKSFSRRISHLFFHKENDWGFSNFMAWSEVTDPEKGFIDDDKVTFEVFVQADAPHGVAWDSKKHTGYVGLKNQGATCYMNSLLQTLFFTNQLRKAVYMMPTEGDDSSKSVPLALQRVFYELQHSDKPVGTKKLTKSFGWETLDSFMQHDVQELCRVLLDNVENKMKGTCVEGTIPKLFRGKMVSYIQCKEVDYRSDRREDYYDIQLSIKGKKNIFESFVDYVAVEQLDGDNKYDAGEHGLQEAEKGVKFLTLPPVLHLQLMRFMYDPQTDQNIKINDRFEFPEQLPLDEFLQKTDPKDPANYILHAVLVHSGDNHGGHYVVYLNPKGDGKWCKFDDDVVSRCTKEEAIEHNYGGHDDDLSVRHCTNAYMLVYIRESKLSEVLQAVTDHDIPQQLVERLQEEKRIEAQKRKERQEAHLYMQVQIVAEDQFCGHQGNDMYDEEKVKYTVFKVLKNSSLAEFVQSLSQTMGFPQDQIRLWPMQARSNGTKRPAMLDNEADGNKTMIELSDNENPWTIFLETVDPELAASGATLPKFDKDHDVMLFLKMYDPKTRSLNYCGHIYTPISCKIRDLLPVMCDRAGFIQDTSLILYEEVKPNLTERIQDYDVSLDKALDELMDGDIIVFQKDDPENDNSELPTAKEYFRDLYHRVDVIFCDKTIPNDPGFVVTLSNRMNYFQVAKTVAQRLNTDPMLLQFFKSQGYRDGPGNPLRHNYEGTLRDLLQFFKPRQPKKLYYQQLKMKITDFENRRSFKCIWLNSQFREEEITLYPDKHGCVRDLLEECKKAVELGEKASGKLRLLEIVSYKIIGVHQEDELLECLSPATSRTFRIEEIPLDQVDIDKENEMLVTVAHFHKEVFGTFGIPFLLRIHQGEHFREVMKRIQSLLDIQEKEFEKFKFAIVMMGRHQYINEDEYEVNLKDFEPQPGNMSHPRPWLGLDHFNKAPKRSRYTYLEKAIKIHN
Procedure, shortened: as §1

USP8 = molecular target: T5, USP8 (UniProt P40818)
T5 sequence (whole entry): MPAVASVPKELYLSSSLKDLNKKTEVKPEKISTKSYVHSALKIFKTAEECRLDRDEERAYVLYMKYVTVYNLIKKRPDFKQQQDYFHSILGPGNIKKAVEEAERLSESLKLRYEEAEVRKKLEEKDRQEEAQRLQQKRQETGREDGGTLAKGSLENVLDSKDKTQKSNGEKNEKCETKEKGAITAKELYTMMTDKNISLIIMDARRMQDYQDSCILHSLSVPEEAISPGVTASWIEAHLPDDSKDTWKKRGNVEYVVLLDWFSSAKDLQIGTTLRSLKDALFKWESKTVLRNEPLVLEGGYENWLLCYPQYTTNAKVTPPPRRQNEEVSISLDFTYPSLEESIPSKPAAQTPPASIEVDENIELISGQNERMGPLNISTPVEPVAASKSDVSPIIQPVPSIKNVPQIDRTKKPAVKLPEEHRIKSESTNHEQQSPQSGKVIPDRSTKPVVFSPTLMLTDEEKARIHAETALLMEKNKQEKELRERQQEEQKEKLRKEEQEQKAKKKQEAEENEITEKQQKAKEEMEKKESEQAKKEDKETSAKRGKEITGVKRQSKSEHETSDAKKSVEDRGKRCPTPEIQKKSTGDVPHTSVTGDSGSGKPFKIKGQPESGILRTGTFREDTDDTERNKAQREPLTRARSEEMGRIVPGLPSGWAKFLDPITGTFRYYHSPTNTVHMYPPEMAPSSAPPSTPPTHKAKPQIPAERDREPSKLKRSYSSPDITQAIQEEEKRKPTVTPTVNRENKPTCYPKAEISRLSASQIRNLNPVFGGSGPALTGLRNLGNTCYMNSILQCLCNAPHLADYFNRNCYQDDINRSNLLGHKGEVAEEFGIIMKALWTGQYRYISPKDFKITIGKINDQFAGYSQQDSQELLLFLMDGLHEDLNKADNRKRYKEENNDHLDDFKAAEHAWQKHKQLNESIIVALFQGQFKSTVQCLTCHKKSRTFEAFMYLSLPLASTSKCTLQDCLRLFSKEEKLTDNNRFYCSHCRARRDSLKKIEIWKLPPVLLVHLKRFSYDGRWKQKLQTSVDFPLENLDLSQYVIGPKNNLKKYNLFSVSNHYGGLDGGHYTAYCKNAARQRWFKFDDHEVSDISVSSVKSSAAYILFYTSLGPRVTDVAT
Procedure, shortened: as §1

USP9X = USP9X (UniProt Q93008)
Procedure, shortened: as §1

UniProt O00487 = molecular target: UniProt O00487
Chain of UniProt O00487 (O00487 whole entry): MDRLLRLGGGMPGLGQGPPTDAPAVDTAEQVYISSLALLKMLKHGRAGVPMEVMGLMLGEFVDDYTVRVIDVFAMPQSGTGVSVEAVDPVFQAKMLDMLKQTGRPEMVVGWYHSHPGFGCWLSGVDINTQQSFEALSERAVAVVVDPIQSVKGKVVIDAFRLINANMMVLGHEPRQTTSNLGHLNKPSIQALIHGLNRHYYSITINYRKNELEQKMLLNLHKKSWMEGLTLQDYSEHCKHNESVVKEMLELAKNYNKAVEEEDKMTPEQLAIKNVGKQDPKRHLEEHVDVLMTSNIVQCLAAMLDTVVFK
Procedure, shortened: as §1

Measured: log2 ratio of Biotin-Ahx-Ub-VS probe labelling

O=C(CCl)N1CCN2C(=O)CCC2C1 (stereo not given)
inactive: USP42 -0.359 | USP46 0.247 | USP47 -0.0244 | USP48 -0.154 | USP5 0.153 | USP54 0.776 | USP7 -0.0819 | USP8 -0.376 | USP9X -0.098 | UniProt O00487 -0.0865

From the supplement of paper PMC11732987, “Enantioselective OTUD7B fragment discovery through chemoproteomics screening and high-throughput optimisation” (Communications Chemistry, 2025)
